Potency data for 9 molecules are collected here from PubChem BioAssay (NCATS).

SMILES strings stand for the structures. Records with an inconclusive call do not appear. Entries that show only a call come without a potency. The source made the active and inactive calls. Calls follow the shape of the dose curve; as a rule, active = well fitted cell-killing curve with a large enough effect; inconclusive = small, poorly fitted or top-dose-only effect, or effect the other way; inactive = flat fitted curve, though single readings scatter.

This assay deals with OV90. In words: Primary qHTS to identify gynecologic anti-cancer compounds using libraries of approved drugs and bioactive compounds (AID 1345084). Also: nearly all actives have a fitted effect of over 55% in size. The following applies: Gynecologic cancer cell panel viability, ATPlite luminescence, 48 h; series mostly up to 57.5 µM. In short, it runs like this: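 Cytotoxicity screen measuring ATP content by luciferase luminescence. Each compound is applied at five concentrations for 48 h at 37 C with 5% CO2.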
(Quantitative high-throughput screening tests each substance at several concentrations.)
For the molecule `C=C(C(=O)O)[C@H]1C[C@]2(C)[C@@H](O)CC[C@]23O[C@H]1C[C@@H]3C`, the Potency result was “inactive”.
Then `COc1c(/C=C/C(C)(C)O)ccc2c1C(=O)OCc1cc(C)cc(O)c1O2`, with “inactive”; and `Cc1cc(C)c(CNC(=O)c2cc(-c3ccc(CN4CCOCC4)cc3)cc3c2cnn3C2CCCC2)c(=O)[nH]1`, with “inactive”; and `O=C(O)c1ccc(CN2CCC(CN[C@@H]3C[C@H]3c3ccccc3)CC2)cc1`, with “inactive”.
Turning to `COc1ccc(N2CCOCC2)c2sc(NC(=O)N3CCC(C)(O)CC3)nc12`, the Potency result is “inactive”.
To `CCC(COC)n1nnc2c(Nc3ccc(OC)cc3C)nc(C)cc21` (centres undefined) belongs “inactive”; to `CC(=O)OC1C[C@@]2(C)[C@@H](CC[C@@H](C)[C@]23Cc2c(O)cc4c(c2O3)CNC4=O)C(C)(C)[C@@H]1O` (some centres undefined), “inactive”.
To `OC/C=C/C=C/[C@H]1Cc2cc(O)cc(O)c2O1` belongs “inactive”.
Then `C/C=C/C1=CC2=C(CO1)C(=O)C(C)(O)C(OC(=O)c1c(C)cc(OC)cc1O)C2` (centres undefined), with “inactive”.
